{"source": "the supplement of paper PMC9801561", "note": "± gives the standard deviation of the averaged measurements."}
{"tested_on": "Escherichia coli Nissle 1917", "test": "area under OmniLog respiration curve over 48 h (OmniLog units x h); higher = more growth / nutrient utilisation; extreme values may be limits of the assay", "conditions": "nutrient role: C-Source, alcohol; incubation: 48 h, 37 °C"}
{"smiles": "CC(=O)C(C)=O", "note": "[2,3-Butanedione]", "area under OmniLog respiration curve": "19 ± 14"}
{"smiles": "CC(O)C(C)O", "note": "(centres undefined) [2,3-Butanediol]", "area under OmniLog respiration curve": "20.2 ± 16"}
{"smiles": "O=C(CO)CO", "note": "[Dihydroxyacetone]", "area under OmniLog respiration curve": "6280 ± 820"}
{"tested_on": "Escherichia coli Nissle 1917", "test": "area under OmniLog respiration curve over 48 h (OmniLog units x h); higher = more growth / nutrient utilisation; extreme values may be limits of the assay", "conditions": "nutrient role: C-Source, carbohydrate; incubation: 48 h, 37 °C"}
{"smiles": "OC[C@@]12OC[C@@H](O1)[C@@H](O)[C@@H](O)[C@@H]2O", "note": "[Sedoheptulosan]", "area under OmniLog respiration curve": "201 ± 160"}
{"smiles": "O=P(O)(O)OC[C@H]1OC(O)(CO)[C@@H](O)[C@@H]1O", "note": "(stereo partly drawn) [D-Fructose-6-Phosphate]", "area under OmniLog respiration curve": "9900 ± 640"}
{"smiles": "OC[C@@H](O)[C@H](O)[C@H](O)[C@@H](O)CO", "note": "[Dulcitol]", "area under OmniLog respiration curve": "3230 ± 100"}
{"smiles": "CO[C@@H]1O[C@H](CO)[C@H](O)[C@H](O)[C@H]1O", "note": "[b-Methyl-D-Galactoside]", "area under OmniLog respiration curve": "6290 ± 550"}
{"smiles": "OC[C@@H]1OC(O)[C@@H](O)[C@H](O)[C@H]1O", "note": "(stereo partly drawn) [L-Glucose]", "area under OmniLog respiration curve": "29.9 ± 43"}
{"smiles": "OC[C@H]1O[C@H](OC[C@H]2O[C@H](O[C@]3(CO)O[C@H](CO)[C@@H](O)[C@@H]3O)[C@H](O)[C@@H](O)[C@@H]2O)[C@H](O)[C@@H](O)[C@H]1O", "note": "[D-Raffinose]", "area under OmniLog respiration curve": "6090 ± 450"}
